What all share (experiment): DAPPL (digital affinity profiling via proximity ligation, sequencing); 10 mM Tris-HCl pH 7.5, 50 mM NaCl, 1 mM DTT, 4% glycerol, room temperature, 30 min; GST-TFs on glutathione beads, 16-mer random dsDNA library, 0.1% formaldehyde crosslink after washing; high values mean tight binding
Holding throughout (conditions): protein: recombinant; tags: N-terminal GST; dsDNA, one strand shown

The target in one assay is T1, ERF (Homo sapiens, UniProt P50548 1-548).
T1 sequence: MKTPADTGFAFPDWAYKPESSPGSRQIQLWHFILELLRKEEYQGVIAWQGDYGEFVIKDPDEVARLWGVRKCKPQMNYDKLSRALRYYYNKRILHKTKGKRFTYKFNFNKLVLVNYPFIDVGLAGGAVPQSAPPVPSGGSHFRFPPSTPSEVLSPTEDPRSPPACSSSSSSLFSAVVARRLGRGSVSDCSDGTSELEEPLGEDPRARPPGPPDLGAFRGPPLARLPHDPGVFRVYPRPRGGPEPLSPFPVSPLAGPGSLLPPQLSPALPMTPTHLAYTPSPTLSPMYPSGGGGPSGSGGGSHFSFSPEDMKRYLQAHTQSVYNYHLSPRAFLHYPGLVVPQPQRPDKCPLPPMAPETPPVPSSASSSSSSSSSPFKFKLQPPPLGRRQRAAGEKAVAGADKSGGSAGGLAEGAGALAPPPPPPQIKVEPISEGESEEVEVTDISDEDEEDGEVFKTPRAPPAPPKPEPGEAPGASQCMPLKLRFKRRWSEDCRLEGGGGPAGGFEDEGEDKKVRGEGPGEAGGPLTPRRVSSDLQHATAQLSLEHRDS
In a few lines: (§1)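 Binding signal is each hexamer's read frequency for a factor divided by its frequency in the tag-only sample. The factors were GST-fused human transcription factors from yeast, captured on glutathione beads, DNA-barcoded and pooled with that sample. Pools were incubated with 200 nmole of a random double-stranded 16-mer DNA library in Tris/NaCl/DTT/glycerol buffer at room temperature for 30 min, then washed, crosslinked with 0.1% formaldehyde, proximity-ligated with BsaI/T4 ligase (1 h, 37 °C), PCR-amplified and sequenced on an Illumina NextSeq500.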

The target of the next assay is T2, ETV3L (Homo sapiens, UniProt Q6ZN32 1-361).
T2 sequence: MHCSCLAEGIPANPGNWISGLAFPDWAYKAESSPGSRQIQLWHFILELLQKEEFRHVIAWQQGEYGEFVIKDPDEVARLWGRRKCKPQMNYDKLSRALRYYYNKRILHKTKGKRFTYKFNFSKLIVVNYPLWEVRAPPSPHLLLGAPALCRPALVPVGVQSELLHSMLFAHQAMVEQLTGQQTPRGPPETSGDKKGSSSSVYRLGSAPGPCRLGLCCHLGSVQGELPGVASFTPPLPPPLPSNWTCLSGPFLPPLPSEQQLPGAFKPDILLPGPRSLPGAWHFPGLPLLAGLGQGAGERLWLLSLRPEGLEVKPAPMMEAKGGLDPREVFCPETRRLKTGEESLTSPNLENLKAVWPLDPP
The method in brief: as §1

For a further assay, the target named is T3, ETS2 (Homo sapiens, UniProt P15036 1-469).
T3 sequence: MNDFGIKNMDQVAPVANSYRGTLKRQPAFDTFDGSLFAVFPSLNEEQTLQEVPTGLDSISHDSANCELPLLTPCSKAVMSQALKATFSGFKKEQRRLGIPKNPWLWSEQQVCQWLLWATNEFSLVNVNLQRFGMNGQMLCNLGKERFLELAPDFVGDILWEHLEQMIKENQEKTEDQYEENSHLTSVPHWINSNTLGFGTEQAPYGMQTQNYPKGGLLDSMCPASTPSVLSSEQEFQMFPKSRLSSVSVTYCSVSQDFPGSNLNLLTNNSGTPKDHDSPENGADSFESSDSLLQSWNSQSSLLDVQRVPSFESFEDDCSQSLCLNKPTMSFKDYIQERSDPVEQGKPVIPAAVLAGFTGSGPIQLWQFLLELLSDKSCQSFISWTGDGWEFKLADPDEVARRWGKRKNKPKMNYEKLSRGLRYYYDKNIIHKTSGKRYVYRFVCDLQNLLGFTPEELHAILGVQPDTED
The method in brief: as §1

For the next assay, the target named is T4, SPDEF (Homo sapiens, UniProt O95238 1-335).
T4 sequence: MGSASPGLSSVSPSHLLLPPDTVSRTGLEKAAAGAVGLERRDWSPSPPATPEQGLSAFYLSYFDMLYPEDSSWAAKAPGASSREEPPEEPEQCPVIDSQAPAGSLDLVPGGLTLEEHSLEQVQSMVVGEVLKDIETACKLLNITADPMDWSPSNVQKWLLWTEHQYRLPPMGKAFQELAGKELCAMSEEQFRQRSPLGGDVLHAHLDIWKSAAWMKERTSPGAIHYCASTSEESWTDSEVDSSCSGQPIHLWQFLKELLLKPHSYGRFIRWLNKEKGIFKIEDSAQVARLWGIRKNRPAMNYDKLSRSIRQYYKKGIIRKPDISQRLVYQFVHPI
The method in brief: as §1

For a further assay, the target named is T5, ETV7 (Homo sapiens, UniProt Q9Y603 1-341).
T5 sequence: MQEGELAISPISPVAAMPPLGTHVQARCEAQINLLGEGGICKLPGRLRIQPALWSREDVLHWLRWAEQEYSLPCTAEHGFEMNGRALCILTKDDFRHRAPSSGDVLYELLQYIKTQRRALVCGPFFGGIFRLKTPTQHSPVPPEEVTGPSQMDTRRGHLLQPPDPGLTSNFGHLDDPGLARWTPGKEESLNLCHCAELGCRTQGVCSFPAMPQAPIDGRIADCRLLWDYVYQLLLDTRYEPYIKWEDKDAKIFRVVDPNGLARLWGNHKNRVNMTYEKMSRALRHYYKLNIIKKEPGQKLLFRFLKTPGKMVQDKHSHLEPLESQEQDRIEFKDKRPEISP
The method in brief:
as §1

The next assay addresses T6, ELF5 (Homo sapiens, UniProt Q9UKW6-2 1-255).
T6 sequence: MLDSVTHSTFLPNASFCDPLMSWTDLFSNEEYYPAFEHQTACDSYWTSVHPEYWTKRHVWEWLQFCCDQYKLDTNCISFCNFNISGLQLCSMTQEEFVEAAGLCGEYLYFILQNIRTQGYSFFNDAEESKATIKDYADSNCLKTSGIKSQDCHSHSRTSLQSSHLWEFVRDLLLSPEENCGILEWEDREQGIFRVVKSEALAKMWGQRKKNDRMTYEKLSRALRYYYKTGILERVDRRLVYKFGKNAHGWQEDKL
The method in brief: as §1

In another assay the target is T7, ETV3 (Homo sapiens, UniProt P41162-2 1-143).
T7 sequence: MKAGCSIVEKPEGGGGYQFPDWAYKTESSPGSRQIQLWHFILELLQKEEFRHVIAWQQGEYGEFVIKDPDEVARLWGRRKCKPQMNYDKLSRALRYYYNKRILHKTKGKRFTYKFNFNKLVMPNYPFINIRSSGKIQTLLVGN
The method in brief: as §1

Another assay deals with ETV6 (Homo sapiens, UniProt P41212 1-452). The method in brief:
as §1

Chain of ETV6 (P41212 whole entry): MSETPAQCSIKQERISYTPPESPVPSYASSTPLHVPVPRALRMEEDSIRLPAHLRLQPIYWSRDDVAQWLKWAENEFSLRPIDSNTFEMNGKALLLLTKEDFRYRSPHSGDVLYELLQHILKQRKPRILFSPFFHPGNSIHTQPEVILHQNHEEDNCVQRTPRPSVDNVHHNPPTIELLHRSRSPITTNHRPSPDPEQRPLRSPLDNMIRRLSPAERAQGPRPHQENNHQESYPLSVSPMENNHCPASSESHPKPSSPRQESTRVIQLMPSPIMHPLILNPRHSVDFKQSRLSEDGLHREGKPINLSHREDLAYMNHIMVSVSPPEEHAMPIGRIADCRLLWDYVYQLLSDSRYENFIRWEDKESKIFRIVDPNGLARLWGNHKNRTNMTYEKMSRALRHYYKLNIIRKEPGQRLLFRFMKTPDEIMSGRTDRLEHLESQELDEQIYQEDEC

As to GCTTTT, the binding signal in the assay with ERF was 1.16 fold enrichment (6-mer frequency, TF over GST control); with ETV3L, 1.12 fold enrichment (6-mer frequency, TF over GST control); in the assay with ETS2, 1.17 fold enrichment (6-mer frequency, TF over GST control); with SPDEF, 1.09 fold enrichment (6-mer frequency, TF over GST control); with ETV7, 1.21 fold enrichment (6-mer frequency, TF over GST control); in the assay with ELF5, 1.06 fold enrichment (6-mer frequency, TF over GST control). The binding signal with ETV3 was 1.15 fold enrichment (6-mer frequency, TF over GST control); with ETV6, 1.22 fold enrichment (6-mer frequency, TF over GST control).

For ATACTT, the binding signal in the assay with ERF was 1.66 fold enrichment (6-mer frequency, TF over GST control); with ETV3L, 1.59 fold enrichment (6-mer frequency, TF over GST control); with ETS2, 1.59 fold enrichment (6-mer frequency, TF over GST control); with SPDEF, 1.63 fold enrichment (6-mer frequency, TF over GST control); in the assay with ETV7, 1.69 fold enrichment (6-mer frequency, TF over GST control); with ELF5, 1.84 fold enrichment (6-mer frequency, TF over GST control). Besides, the binding signal with ETV3 is 1.63 fold enrichment (6-mer frequency, TF over GST control); with ETV6, 1.87 fold enrichment (6-mer frequency, TF over GST control).

Turning to ATGTTG, the binding signal with ERF is 1.24 fold enrichment (6-mer frequency, TF over GST control); with ETV3L it was 1.23 fold enrichment (6-mer frequency, TF over GST control); in the assay with ETS2, 1.22 fold enrichment (6-mer frequency, TF over GST control); with SPDEF, 1.31 fold enrichment (6-mer frequency, TF over GST control); with ETV7 it was 1.43 fold enrichment (6-mer frequency, TF over GST control); in the assay with ELF5, 1.15 fold enrichment (6-mer frequency, TF over GST control). Besides, the binding signal is 1.33 fold enrichment (6-mer frequency, TF over GST control) with ETV3 and 1.22 fold enrichment (6-mer frequency, TF over GST control) with ETV6.

In the case of ATTCCA, the binding signal in the assay with ERF was 1.14 fold enrichment (6-mer frequency, TF over GST control); with ETV3L, 1.31 fold enrichment (6-mer frequency, TF over GST control); in the assay with ETS2, 1.15 fold enrichment (6-mer frequency, TF over GST control); with SPDEF, 1.11 fold enrichment (6-mer frequency, TF over GST control); with ETV7 it was 1.1 fold enrichment (6-mer frequency, TF over GST control); with ELF5, 1.15 fold enrichment (6-mer frequency, TF over GST control). The binding signal with ETV3 is 1.15 fold enrichment (6-mer frequency, TF over GST control); in the assay with ETV6 it was 1.19 fold enrichment (6-mer frequency, TF over GST control).

For the sequence TTACGA, the binding signal with ERF is 1.06 fold enrichment (6-mer frequency, TF over GST control); in the assay with ETV3L, 1.18 fold enrichment (6-mer frequency, TF over GST control); with ETS2 it was 1.14 fold enrichment (6-mer frequency, TF over GST control); with SPDEF it was 1.1 fold enrichment (6-mer frequency, TF over GST control); in the assay with ETV7 it was 1.1 fold enrichment (6-mer frequency, TF over GST control); with ELF5, 1.08 fold enrichment (6-mer frequency, TF over GST control). Moreover, the binding signal with ETV3 is 1.1 fold enrichment (6-mer frequency, TF over GST control); with ETV6, 1.21 fold enrichment (6-mer frequency, TF over GST control).

In the case of TCTATG, the binding signal is 1.07 fold enrichment (6-mer frequency, TF over GST control) with ERF; 1.08 fold enrichment (6-mer frequency, TF over GST control) with ETV3L; 1.08 fold enrichment (6-mer frequency, TF over GST control) in the assay with ETS2; 1.05 fold enrichment (6-mer frequency, TF over GST control) with SPDEF; 1.25 fold enrichment (6-mer frequency, TF over GST control) with ETV7; 1.07 fold enrichment (6-mer frequency, TF over GST control) with ELF5. Also, the binding signal with ETV3 was 1.18 fold enrichment (6-mer frequency, TF over GST control).

Take TCGCAC: the binding signal was 1.06 fold enrichment (6-mer frequency, TF over GST control) in the assay with ERF; 1.06 fold enrichment (6-mer frequency, TF over GST control) with ETV3L; 1.04 fold enrichment (6-mer frequency, TF over GST control) in the assay with ETS2; 1.05 fold enrichment (6-mer frequency, TF over GST control) with SPDEF; 1.03 fold enrichment (6-mer frequency, TF over GST control) in the assay with ETV7; 1.06 fold enrichment (6-mer frequency, TF over GST control) in the assay with ELF5. The binding signal with ETV3 is 1.07 fold enrichment (6-mer frequency, TF over GST control).

TATAAG: the binding signal with ERF was 1.2 fold enrichment (6-mer frequency, TF over GST control); with ETV3L, 1.21 fold enrichment (6-mer frequency, TF over GST control); with ETS2, 1.17 fold enrichment (6-mer frequency, TF over GST control); in the assay with SPDEF, 1.2 fold enrichment (6-mer frequency, TF over GST control); with ETV7, 1.18 fold enrichment (6-mer frequency, TF over GST control); with ELF5 it was 1.16 fold enrichment (6-mer frequency, TF over GST control). The binding signal is 1.15 fold enrichment (6-mer frequency, TF over GST control) with ETV3 and 1.19 fold enrichment (6-mer frequency, TF over GST control) with ETV6.

These data come from PMC7862700, “An all-to-all approach to the identification of sequence-specific readers for epigenetic DNA modifications on cytosine”.
